Experimental data taken from PubChem BioAssay (NCI).
Compounds without any hit were thinned out: in the full panel of roughly 83,000, 20% have a hit.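 Each cell line was grown in a 96-well plate and treated with one concentration of compound for 48 hours. Values below 10 were considered active.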 Calls of active or inactive are those of the source.

Columns and labels:
Assay in all cases: NCI-60 one-dose screen, 48 h (100 = growth as untreated, 0 = no growth, -100 = all killed)
Settings in all cases: 10 µM unless noted
HCT-15 colon = test system: HCT-15 colon
HT29 colon = test system: HT29 colon
SNB-75 CNS = test system: SNB-75 CNS
SNB-19 CNS = test system: SNB-19 CNS
U251 CNS = test system: U251 CNS
PC-3 prostate = test system: PC-3 prostate
SK-MEL-5 melanoma = test system: SK-MEL-5 melanoma
UACC-62 melanoma = test system: UACC-62 melanoma
LOX IMVI melanoma = test system: LOX IMVI melanoma
SK-MEL-28 melanoma = test system: SK-MEL-28 melanoma

Measured: growth

CC(C)[C@]12O[C@H]1[C@@H]1O[C@]13[C@]1(O[C@H]1C[C@H]1c4c(C(=O)c5ccccc5)oc(OC(=O)c5ccccc5)c4CC[C@@]13C)[C@@H]2O
active: HCT-15 colon 5.32% | HT29 colon 8.55% | SNB-75 CNS -30.5% | PC-3 prostate -0.741% | SK-MEL-5 melanoma -51.9% | UACC-62 melanoma -28.7% | LOX IMVI melanoma 9.13% | SK-MEL-28 melanoma -69.5%
inactive: SNB-19 CNS 13.8% | U251 CNS 12.1%

ClCCN(CCCl)c1ccc(-n2cnc3c(Cl)ncnc32)cc1
inactive: HT29 colon 12.7% | SNB-75 CNS 26.1% | SNB-19 CNS 79.2% | U251 CNS 32.8% | PC-3 prostate 64.1% | SK-MEL-5 melanoma 86.3% | UACC-62 melanoma 31.5%
active: HCT-15 colon -26.7%

CN1CCC(O)(c2ccc(F)cc2)C(C(=O)c2ccc(F)cc2)C1 (configuration not stated)
inactive: HCT-15 colon 107% | HT29 colon 122% | SNB-75 CNS 113% | SNB-19 CNS 95.1% | U251 CNS 107% | PC-3 prostate 98.4% | SK-MEL-5 melanoma 102% | UACC-62 melanoma 100% | LOX IMVI melanoma 94.3%

CC(=O)Oc1ccccc1C(=O)NCCC[Se]C#N
inactive: HT29 colon 91.1% | PC-3 prostate 20.6% | SK-MEL-5 melanoma 35.4% | UACC-62 melanoma 71.3%
active: HCT-15 colon -30.6% | SNB-75 CNS -35.1% | SNB-19 CNS -70.3% | U251 CNS -62.1%

CC[C@H](C)[C@H](NC(=O)C12CC(NC(C)=O)(C1)C2)C(=O)N(C)[C@H](C[C@@H](OC(C)=O)c1nc(C(=O)N[C@@H](Cc2ccccc2)C[C@H](C)C(=O)OC)cs1)C(C)C
inactive: HCT-15 colon 29.3% | SNB-75 CNS 44.8% | SNB-19 CNS 50.9% | U251 CNS 11.6% | PC-3 prostate 15.4%
active: HT29 colon 5.65% | SK-MEL-5 melanoma -6.58%

O=Cc1cn(Cc2ccc(Cl)cc2)c2ccccc12
inactive: HCT-15 colon 89.7% | HT29 colon 106% | SNB-75 CNS 86.7% | SNB-19 CNS 89.7% | U251 CNS 75.5% | PC-3 prostate 82.3% | SK-MEL-5 melanoma 94.4% | LOX IMVI melanoma 88.2%
active: UACC-62 melanoma -0.449%

CN(C)CCCOc1ccc2c(c1)c(C(=O)C(=O)NCCO)cn2Cc1ccccc1
inactive: HCT-15 colon 105% | HT29 colon 107% | SNB-75 CNS 97.4% | SNB-19 CNS 102% | U251 CNS 96.4% | PC-3 prostate 105% | SK-MEL-5 melanoma 99.8% | UACC-62 melanoma 100% | LOX IMVI melanoma 93%

CC[C@]12C=CCN3CC[C@]4(C(=C(C(=O)OC)C1)Nc1cc(OC)c(OC(C)=O)cc14)[C@@H]32
active: HT29 colon 0.643% | U251 CNS 3.52% | SK-MEL-5 melanoma -33.4%
inactive: HCT-15 colon 21% | SNB-75 CNS 50.6% | SNB-19 CNS 32.2% | PC-3 prostate 22.5%

CC1=C([Te]c2ccc(O)cc2)C(=O)c2ccccc2C1=O
inactive: HCT-15 colon 13.6% | SNB-19 CNS 12.3% | U251 CNS 10%
active: HT29 colon 1.03% | SNB-75 CNS -3.63% | PC-3 prostate 5.85% | SK-MEL-5 melanoma -94.6% | UACC-62 melanoma 5.4% | LOX IMVI melanoma 5.05% | SK-MEL-28 melanoma -12.4%

O=NNc1ccccn1
inactive: HCT-15 colon 40.2% | HT29 colon 34.3% | SNB-75 CNS 95.5% | SNB-19 CNS 101% | U251 CNS 80.1% | PC-3 prostate 82.9% | SK-MEL-5 melanoma 99.3% | UACC-62 melanoma 85.9% | LOX IMVI melanoma 71.1% | SK-MEL-28 melanoma 100%

CO[C@H](C(=O)O)[C@@H]1Cc2cc3cc(OC4CC(OC5CC(O)C(O)C(C)O5)C(O)C(C)O4)c(C)c(O)c3c(O)c2C(=O)[C@H]1OC1CC(OC2CC(OC3CC(C)(O)C(O)C(C)O3)C(O)C(C)O2)C(O)C(C)O1 (some centres not stated)
inactive: HCT-15 colon 38.7% | SNB-19 CNS 10.8% | U251 CNS 10.1% | PC-3 prostate 19.7%
active: HT29 colon 7.12% | SNB-75 CNS -55.1% | SK-MEL-5 melanoma -17.2% | UACC-62 melanoma -68.1% | LOX IMVI melanoma -6.05% | SK-MEL-28 melanoma -5.84%

O=[N+]([O-])c1cc(I)cc([N+](=O)[O-])c1
inactive: HCT-15 colon 90.2% | HT29 colon 109% | SNB-75 CNS 93.2% | SNB-19 CNS 113% | U251 CNS 107% | PC-3 prostate 92.5% | SK-MEL-5 melanoma 95.2% | UACC-62 melanoma 103% | LOX IMVI melanoma 91.8% | SK-MEL-28 melanoma 116%

COc1cc(C=Nc2cccc(Br)c2)ccc1N(CCCl)CCCl
inactive: HCT-15 colon 82.4% | HT29 colon 63.4% | SNB-75 CNS 69.1% | SNB-19 CNS 91.9% | U251 CNS 73% | PC-3 prostate 68.4% | SK-MEL-5 melanoma 86% | UACC-62 melanoma 76.1% | LOX IMVI melanoma 68.7% | SK-MEL-28 melanoma 116%

CCOC(=O)C(Cc1ccc(N(CCCl)CCCl)cc1)NC(=O)C(CC(C)C)NC(C)=O (configuration not stated)
active: HT29 colon 8.7% | LOX IMVI melanoma -15.6% | SK-MEL-28 melanoma 6.21%
inactive: HCT-15 colon 35% | SNB-75 CNS 41.6% | SNB-19 CNS 57.6% | U251 CNS 25.5% | PC-3 prostate 60.9% | SK-MEL-5 melanoma 60.8% | UACC-62 melanoma 13.1%

O=c1[nH]c2ccc([N+](=O)[O-])cc2c(=O)o1
inactive: HCT-15 colon 99% | HT29 colon 113% | SNB-75 CNS 113% | SNB-19 CNS 102% | U251 CNS 106% | PC-3 prostate 92.8% | SK-MEL-5 melanoma 95.3% | UACC-62 melanoma 100% | LOX IMVI melanoma 99.9% | SK-MEL-28 melanoma 105%

C[Se]C(=O)c1ccccc1OC(C)=O
active: SNB-75 CNS -42.4%
inactive: HCT-15 colon 81% | HT29 colon 11.1% | SNB-19 CNS 46.6% | U251 CNS 46% | PC-3 prostate 70% | SK-MEL-5 melanoma 79.3% | UACC-62 melanoma 58.2% | LOX IMVI melanoma 45.3% | SK-MEL-28 melanoma 46.1%

Oc1c(O)c(Cl)c(Cl)c(Cl)c1Cl
inactive: HCT-15 colon 26.3% | HT29 colon 62.7% | SNB-75 CNS 36.7% | SNB-19 CNS 29.7% | U251 CNS 38.9% | PC-3 prostate 34.5% | SK-MEL-5 melanoma 22.5% | LOX IMVI melanoma 24.4% | SK-MEL-28 melanoma 51.4%
active: UACC-62 melanoma 3.58%

OCCNC(Cc1ccccc1)c1ccc2c(c1)OCO2 (configuration not stated)
inactive: HCT-15 colon 100% | HT29 colon 73% | SNB-75 CNS 108% | SNB-19 CNS 106% | U251 CNS 92.9% | PC-3 prostate 73.1% | SK-MEL-5 melanoma 101% | UACC-62 melanoma 92.4% | LOX IMVI melanoma 93.5% | SK-MEL-28 melanoma 109%

COC(=O)[C@@H](C)C[C@H](Cc1ccccc1)NC(=O)c1csc([C@@H](C[C@H](C(C)C)N(C)C(=O)[C@@H](NC(=O)[C@H]2CCCCN2C)C(C(F)(F)F)C(F)(F)F)OC(C)=O)n1
active: U251 CNS 3.74% | SK-MEL-5 melanoma -18.5%
inactive: HCT-15 colon 22.3% | HT29 colon 14.4% | SNB-75 CNS 14.9% | SNB-19 CNS 23.2% | PC-3 prostate 27.2% | UACC-62 melanoma 26.4% | LOX IMVI melanoma 13.5% | SK-MEL-28 melanoma 71.5%

COc1cccc2c1c(C(=O)C(=O)Nc1ccn[nH]1)cn2Cc1ccc(F)cc1
inactive: HCT-15 colon 106% | HT29 colon 105% | SNB-75 CNS 90.1% | SNB-19 CNS 107% | U251 CNS 103% | PC-3 prostate 98.3% | SK-MEL-5 melanoma 106% | UACC-62 melanoma 92.1% | LOX IMVI melanoma 103% | SK-MEL-28 melanoma 110%

CC(=O)ONc1ccc([N+](=O)[O-])c(C(F)(F)F)c1
inactive: HCT-15 colon 108% | HT29 colon 108% | SNB-75 CNS 82.9% | SNB-19 CNS 107% | U251 CNS 104% | PC-3 prostate 95.4% | SK-MEL-5 melanoma 109% | UACC-62 melanoma 96.8% | LOX IMVI melanoma 98.8% | SK-MEL-28 melanoma 110%

CCCC[C@H](NC(=O)[C@H]1CCCN1C)C(=O)N(C)[C@H](C[C@@H](OC(C)=O)c1nc(C(=O)N[C@@H](Cc2ccccc2)C[C@H](C)C(=O)OCC)cs1)C(C)C
inactive: HCT-15 colon 19.1% | SNB-75 CNS 51.5% | SNB-19 CNS 38.4% | PC-3 prostate 13% | UACC-62 melanoma 43.4% | LOX IMVI melanoma 20.8% | SK-MEL-28 melanoma 71.3%
active: HT29 colon 1.99% | U251 CNS 8.61% | SK-MEL-5 melanoma -25.1%

Clc1cccc(Cl)c1Cl
inactive: HCT-15 colon 101% | HT29 colon 82.8% | SNB-75 CNS 93.8% | SNB-19 CNS 118% | U251 CNS 98.4% | PC-3 prostate 103% | SK-MEL-5 melanoma 105% | UACC-62 melanoma 99.8% | LOX IMVI melanoma 101% | SK-MEL-28 melanoma 109%

N#CCCNc1ccccc1
inactive: HCT-15 colon 111% | HT29 colon 108% | SNB-75 CNS 88.6% | SNB-19 CNS 116% | U251 CNS 103% | PC-3 prostate 96.9% | SK-MEL-5 melanoma 107% | UACC-62 melanoma 117% | LOX IMVI melanoma 106% | SK-MEL-28 melanoma 99.8%

O=C(O)C(O)C(O)C1[O][Sb]([c]2ccc([N+](=O)[O-])cc2)[O]C1CO (configuration not stated)
inactive: HCT-15 colon 95.8% | HT29 colon 101% | SNB-75 CNS 99.1% | SNB-19 CNS 94.9% | U251 CNS 101% | PC-3 prostate 100% | SK-MEL-5 melanoma 103% | UACC-62 melanoma 91.9% | LOX IMVI melanoma 101% | SK-MEL-28 melanoma 106%

COC(=O)C12CC(NC(=O)c3csc([C@@H](C[C@H](C(C)C)N(C)C(=O)[C@@H](NC(=O)[C@H]4CCCCN4C)C4CC4)OC(C)=O)n3)(C1)C2
active: HT29 colon -8.13% | SK-MEL-5 melanoma -22.5%
inactive: HCT-15 colon 14.1% | SNB-75 CNS 43.4% | SNB-19 CNS 39.6% | U251 CNS 11.8% | PC-3 prostate 23.4% | UACC-62 melanoma 58.6% | LOX IMVI melanoma 15.7% | SK-MEL-28 melanoma 60.1%

C=COC(=O)CCN1CC1
inactive: HCT-15 colon 109% | HT29 colon 110% | SNB-75 CNS 101% | SNB-19 CNS 96.3% | U251 CNS 101% | PC-3 prostate 97.5% | SK-MEL-5 melanoma 105% | UACC-62 melanoma 97.9% | LOX IMVI melanoma 100% | SK-MEL-28 melanoma 113%

CCOc1ccc(/C=C/[N+](=O)[O-])cc1
active: HT29 colon 9.84%
inactive: HCT-15 colon 51.1% | SNB-75 CNS 90.6% | SNB-19 CNS 91.2% | U251 CNS 60.1% | PC-3 prostate 77.4% | SK-MEL-5 melanoma 74.4% | UACC-62 melanoma 92.8% | LOX IMVI melanoma 62.9% | SK-MEL-28 melanoma 110%
